# Records with an inconclusive call do not appear. Entries that show only a call come without a potency. Active and inactive are the calls of the source. Calls follow the shape of the dose curve; as a rule, active = well fitted inhibition curve with a large enough effect; inconclusive = small, poorly fitted or top-dose-only effect; inactive = flat fitted curve, though single readings scatter.
# Tested on: MCC-26
# Assay: qHTS assay to identify novel small-molecules to repurpose for Merkel cell carcinoma treatment (AID 1296009); also: nearly all actives have a fitted effect of over 60% in size
# Details: MCC and control cell lines, CellTiter-Glo viability, 72 h; series mostly up to 46 µM
# Text: MCC is a rare and aggressive neuroendocrine skin cancer with limited treatment options. Approximately 80% of MCCs have the Merkel cell polyomavirus (MCPyV) DNA integrated into the host genome (virus-positive: VP-MCC) and viral oncogenes drive oncogenesis. The remaining MCCs are virus-negative (VN-MCC) and are caused by UV mutagenesis. To identify novel treatments for VP-MCC and/or VN-MCC we screened three VP-MCC cell lines (WAGA, MKL-1, MKL-2), three VN-MCC cell lines (MCC-13, MCC-26, UISO), and four immortalized, non-transformed control cell lines (HaCaT, HEK293T, CRL7250, NIH-3T3) against ~2,400 compounds in the NCGC Pharmaceutical Collection (NPC) and ~1,900 compounds in the Mechanism Interrogation PlatE (MiPE). Using cell viability as a readout (CellTiter-Glo assay) we found both overlapping and distinct drugs that can be repurposed for the treatment of VP-MCC and VN-MCC.
# A high-throughput screen was conducted in 1536-well white flat bottom plates (Corning) on a Kalypsys robotic system. Cell lines WAGA, MKL-1, MKL-2, MCC-13, MCC-26, UISO, HaCaT, HEK293T, CRL7250, and NIH-3T3 were screened against 2 small molecule annotated drug libraries NPC and MIPE in dose response (8 and 11 pt. respectively) measuring cell viability after 72 hours of incubation. […] A 1,536 pintool (Kalypsys) was used to transfer 23 nL of compound in DMSO to the 1,536-well assay plates. After 72 hr incubation at 37 degree celsius, 2.5 uL of CellTiter-Glo (Promega) was dispensed into each well using a BiorapTR. Plates were incubated at room temperature for 10 min, transferred to a ViewLux (PerkinElmer) and the luminescence was recorded using an exposure time of 2 seconds. Relative luminescence units (RLUs) were normalized to in-plate controls (no cells as a positive (cytotoxicity) control, DMSO as negative control) and the normalized data was processed using NCATS in-house software.
row,Compound,Potency
1,O=C1[C@H](Cc2ccc(O)cc2)N2C(=O)CCN(C(=O)NCc3ccccc3)[C@H]2CN1Cc1cccc2ccccc12,inactive
2,CCOc1ccc(Cc2cc([C@@H]3O[C@H](CO)[C@@H](O)[C@H](O)[C@@H]3O)ccc2Cl)cc1,inactive
3,OC(CCN1CCCCC1)(c1ccccc1)C1CC2C=CC1C2 (stereo not given),inactive
4,N#Cc1ccc(C(c2ccc(C#N)cc2)n2cncn2)cc1,inactive
5,Cc1cc2c(C(C)C)c(O)c(O)c(C=O)c2c(O)c1-c1c(C)cc2c(C(C)C)c(O)c(O)c(C=O)c2c1O,inactive
6,CCCC(CCC)C(=O)O,inactive
7,N#CC[C@H](C1CCCC1)n1cc(-c2ncnc3[nH]ccc23)cn1,inactive
8,COc1ccc(CCN2CCN(CCCc3ccccc3)CC2)cc1OC,inactive
9,OCCn1cc(-c2cnc3nnn(Cc4ccc5ncccc5c4)c3n2)cn1,inactive
10,CC(C)C[C@H](NC(=O)[C@@H](O)[C@H](N)Cc1ccccc1)C(=O)O,inactive
11,COc1ccc2c3n(c(=NC(=O)c4cccnc4)nc2c1OC)CCN3,inactive
12,CCn1c(-c2nonc2N)nc2c(C#CC(C)(C)O)ncc(OC[C@H]3CCCNC3)c21,inactive
13,CC(=O)Oc1ccccc1C(=O)O,inactive
14,C[C@]12CC[C@H](O)CC1=CC[C@@H]1[C@H]2CC[C@]2(C)C(c3cccnc3)=CC[C@H]12,inactive
15,CCCS(=O)(=O)Nc1ccc(F)c(C(=O)c2c[nH]c3ncc(-c4ccc(Cl)cc4)cc23)c1F,inactive
16,Cc1cc(Nc2nc(N[C@@H](C)c3ncc(F)cn3)ncc2Cl)n[nH]1,inactive
17,O=C(Nc1nc2ccccc2n1CCN1CCOCC1)c1cccc([N+](=O)[O-])c1,inactive
18,NNCCc1ccccc1,inactive
19,C[C@]12CCC(=O)C=C1CC[C@@H]1[C@@H]2[C@@H](O)C[C@@]2(C)[C@H]1CC[C@]2(O)C(=O)CO,inactive
20,COc1ccc(COc2cc3oc(=O)c4cc(C(C)O)ccc4c3cc2OC)cc1 (stereo not given),inactive

row,Compound,Potency
1,COc1ccc2nc(S(=O)Cc3ncc(C)c(OC)c3C)[nH]c2c1 (stereo not given),inactive
2,O=C(Nc1cccnc1)N1CCC(Cc2cccc(Oc3ccc(C(F)(F)F)cn3)c2)CC1,inactive
3,CC[C@@H](C)[C@H](NC(=O)[C@H](CC1CCCCC1)NC(=O)c1ccno1)C(=O)N1CCC2(CCc3ccccc32)CC1,inactive
4,C#Cc1cccc(Nc2ncnc3cc(OCCOC)c(OCCOC)cc23)c1,inactive
5,NC(=O)C1CCCc2c1[nH]c1ccc(Cl)cc21 (stereo not given),inactive
6,Cc1cccc(-c2nn(C(=S)Nc3ccccc3)cc2-c2ccnc3ccccc23)n1,inactive
7,C[C@H](NC(=O)Cc1cc(F)cc(F)c1)C(=O)N[C@@H]1C(=O)N(C)c2ccccc2-c2ccccc21,inactive
8,CCc1cc(Nc2nccc(-c3c(-c4ccc(OC)c(C(=O)Nc5c(F)cccc5F)c4)nc4ccccn34)n2)c(OC)cc1N1CCC(N2CCN(S(C)(=O)=O)CC2)CC1,inactive
9,CC(C[N+](C)(C)C)OC(N)=O (stereo not given),inactive
10,O=S(=O)(N=Cc1c(O)ccc2ccccc12)c1cccs1,inactive
11,NC(=O)c1cnccn1,inactive
12,O=c1[nH]cnc2[nH]ncc12,inactive
13,COc1cc(Nc2ncc3c(n2)-c2ccc(Cl)cc2C(c2c(F)cccc2OC)=NC3)ccc1C(=O)O,inactive
14,CC(C)OC(=O)C1=CN(C(=O)c2ccc(F)c(F)c2)CC(C)(C)c2c1[nH]c1ccccc21,inactive
15,O=NN(CCCl)C(=O)NCCCl,inactive
16,Cn1cnc2c(F)c(Nc3ccc(Br)cc3Cl)c(C(=O)NOCCO)cc21,inactive
17,O=C(C=Cc1ccc(/C=C/C(=O)Nc2ccc(C3=NCCN3)cc2)cc1)Nc1ccc(C2=NCCN2)cc1,inactive
18,CCCc1nc2c(C)cc(-c3nc4ccccc4n3C)cc2n1Cc1ccc(-c2ccccc2C(=O)O)cc1,inactive
19,N=c1nc(N2CCCCC2)cc(N)n1O,inactive
20,Cc1cc(C=c2sc3nc4ccccc4n3c2=O)c(C)n1-c1ccccc1,inactive
